A selection: hits, their analogues and other compounds. The true share with any hit is near 7.2%.
SNCA expr inhib: SNCA gene expression inhibition; HEK-293 SNCA-luciferase knock-in, luminescence, 24 h; Potency, µM (highest dose often 57.2 µM), without a hit: top-dose activity change, negative = inhibition, hits mostly inhibitors; hit rate 0.17% among 140,000;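 note: plate controls were DMSO cells for no effect and cell-free wells for full effect; nearly all actives have a fitted effect of over 45% in size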
3T3 cytotox: cytotoxic compounds in NIH 3T3 cells. hit rate 4.3% among 94,000. Potency, µM (titrated, usually from 96.7 µM), without a hit: at the highest dose activity change, negative = cytotoxicity, most hits filed as inhibitors. AID 1345082. NIH 3T3 viability, CellTiter-Glo ATP luminescence, 48-72 h; note: nearly all actives have a fitted effect of over 55% in size
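Cytotoxicity is measured as loss of cellular ATP: NIH 3T3 cells (400/well) are exposed to compound for 48 or 72 hr at 37 °C, then CellTiter-Glo luminescence is imaged after 10 min at room temperature.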
FLuc inh: inhibitors of firefly (Photinus pyralis) luciferase; P08659; purified P. pyralis luciferase, luminescence, biochemical; Potency, µM (top dose mostly 115 µM), hits mostly inhibitors; hit rate 2.5% among 76,000; note: nearly all actives have a fitted effect of over 65% in size
Target sequence (P08659 whole entry, looked up): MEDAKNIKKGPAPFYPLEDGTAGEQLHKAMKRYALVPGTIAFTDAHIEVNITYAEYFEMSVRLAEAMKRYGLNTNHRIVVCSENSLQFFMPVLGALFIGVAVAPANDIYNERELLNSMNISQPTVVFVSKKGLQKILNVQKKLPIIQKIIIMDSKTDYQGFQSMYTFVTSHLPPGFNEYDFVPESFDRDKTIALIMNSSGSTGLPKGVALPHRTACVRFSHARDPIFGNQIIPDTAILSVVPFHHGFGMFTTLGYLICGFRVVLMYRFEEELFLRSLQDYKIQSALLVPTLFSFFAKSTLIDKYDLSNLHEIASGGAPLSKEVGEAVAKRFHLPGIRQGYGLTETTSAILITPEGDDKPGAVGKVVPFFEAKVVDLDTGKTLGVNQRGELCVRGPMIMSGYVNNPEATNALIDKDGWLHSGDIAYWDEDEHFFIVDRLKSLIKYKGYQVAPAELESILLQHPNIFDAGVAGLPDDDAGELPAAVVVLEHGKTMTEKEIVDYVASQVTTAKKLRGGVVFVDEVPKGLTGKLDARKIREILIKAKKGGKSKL
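Cell-free enzyme assay, 10nM P. pyralis luciferase, luciferin and ATP each at 10uM. Inhibition profiled over a 6-point titration, read as luminescence.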
HEK293 tox: cytotoxic compounds in HEK 293 cells. HEK 293 viability, ATP luminescence (CellTiter-Glo), 48-72 h. Potency, µM (highest dose often 115 µM), for the others: at the top dose activity change, negative = cytotoxicity, actives largely listed as inhibitors. hit rate 6.6% among 94,000. AID 1345083; note: nearly all actives have a fitted effect of over 60% in size
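Read-out: CellTiter-Glo ATP luminescence. Cells: HEK 293, 250 cells/well. Exposure: 48 or 72 hr, 37 degree Celsius.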
NPR1 antag: antagonists of human natriuretic peptide receptor Npr1. P16066. HEK293 hNpr1 GloSensor cGMP, ANP-stimulated luminescence. hit rate 1.6% among 76,000. Potency, µM (series often up to 46.3 µM), for the others: at the highest dose activity change, negative = inhibition, actives largely listed as inhibitors; calls by dose curve; note: nearly all actives have a fitted effect of over 60% in size
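Compound pre-incubated 30 min at room temperature on GloSensor-loaded HEK293 cells stably carrying hNpr1 and the pGS-40F cGMP biosensor. Stimulation uses hNppA at 0.1 nM final; luminescence is taken at baseline and 20 min post-agonist.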
SNCA viab count: cell viability loss counter-screen; AID 1671193; hit rate 0.12% among 150,000; HEK-293-SNCA-luc viability, GF-AFC fluorescence, 24 h; Potency, µM (titrated, usually from 57.1 µM), inactives show at the highest dose activity change, negative = cytotoxicity, most hits filed as cytotoxic;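 note: 0% = DMSO-treated cells and -100% = medium-only wells without cells; nearly all actives have a fitted effect of over 30% in size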
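Cytotoxicity counterscreen: after 24 h compound treatment of genome-edited SNCA-luciferase HEK-293 cells, live-cell protease substrate GF-AFC read by fluorescence after 30 min; activity scaled between DMSO (0%) and medium-only (-100%), curves Hill-fitted.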
* = called active by the depositor; i = inactive; ? = inconclusive; / = no result given; [ ] = another dose, or the depositor's remark. Unless noted, calls come from the whole dose curve; as a rule, active = well fitted curve in the direction sought with a large enough effect; inconclusive = small, poorly fitted or top-dose-only effect, or another doubt; inactive = no such curve, though single readings can be large; an effect the other way counts as inactive or inconclusive. Unless noted, % is set by controls: 0 for no effect and ±100 for the full control effect; potency is the fitted concentration of half-maximal effect.

SMILES	SNCA expr inhib	3T3 cytotox	FLuc inh	HEK293 tox	NPR1 antag	SNCA viab count
CCc1ccc(CNC(=O)C2CCN(c3cc(C(F)(F)F)nc(C)n3)CC2)cc1	7%	?	i	?	-9%	14%
COc1ccc(CNC(=O)Cn2c(N3CCCCC3)nc(C)c(C)c2=O)cc1	-19%	-9%	i	-14%	1%	-1%
CCc1ccccc1NC(=O)N1CCC(Oc2ncccc2NC)C1 (stereo unspecified)	5%	5%	i	-4%	-5%	4%
Cc1noc(C)c1-c1cc2cc(C(C)C)oc2c(NC2CCN(C)CC2)n1	32%[87.6 µM]	?	i	32µM*	5%[70.6 µM]	-23%[87.6 µM]
O=C(NCc1ccccc1F)c1ccc2c(c1)CN(Cc1ccc3c(c1)CCO3)CCO2	-9%	?	i	28µM*	-15%	?
CN(C)c1ccc(CN2CC[C@H](c3nc4cc(Cl)ccc4o3)C2)cc1	-3%[87.6 µM]	112µM*	?	?	?	-14%[87.6 µM]
O=C(NCCc1cccs1)C1CCN(C(=O)c2ncn3c2COC(c2ccc(F)cc2)C3)CC1 (stereo unspecified)	?	i	i	-2%	-2%	-1%
O=C(NC1CCCCC1)N[C@H]1CO[C@H]2[C@@H]1OC[C@@H]2n1cc(-c2ccccn2)nn1	-19%[87.6 µM]	-18%[138 µM]	i	-18%[172 µM]	-3%[70.6 µM]	4%[87.6 µM]
CC(=O)N1CCN(C(=O)[C@@H]2Cc3cn(Cc4cc(C)on4)c4cccc(c34)[C@H](CC(C)C)N2)CC1	13%	-7%	i	i	6%	-2%
COc1ccc(-n2cc(CN3CCN(C)C(C)C3)c(-c3cccc(F)c3)n2)cc1 (stereo unspecified)	12%	32µM*	?	35µM*	-4%	-7%
COc1ccc(-n2cc(-c3ccccc3)nc2SCC(=O)Nc2ccccc2C)cc1	-23%	/	/	/	/	-13%
CNc1nccc(N2CCC(CC(=O)NCCC(C)C)CC2)n1	?	?	i	32µM*	6%	-9%
CC1=C[C@@H](CNc2ccccn2)[C@H](C(C)C)C[C@H]1Cc1nnc(-c2ccc(C)cc2)o1	?	40µM*	i	35µM*	?	-22%[87.6 µM]
COC(=O)/C=C/C(=O)N(O)CCCCNCc1ccc(COC(=O)Nc2cccc3ccccc23)cc1	/	/	/	/	/	24µM*
Cc1ccccc1-c1nccn2c(C3CN(C(=O)c4cc5ccccc5[nH]4)C3)ncc12	-29%[87.6 µM]	79µM*	?	89µM*	-28%[70.6 µM]	-27%[87.6 µM]
CC(C)C[C@@H]1N[C@H](C(=O)NC2CCC2)Cc2cn(CC3CC3)c3cccc1c23	?	?	i	56µM*	3%[70.6 µM]	-5%[87.6 µM]
COc1cccc(CN2CCC3(CC2)c2[nH]c4ccccc4c2CCN3C)c1	-1%	22µM*	i	25µM*	0%	-5%[12.5 µM]
O=C1N(c2ccccc2)c2ccccc2C12CCN(Cc1ccc(F)cc1)C2 (stereo unspecified)	-22%	?	/	?	/	-17%
Clc1ccc(-c2cnc([C@@H]3COCCN3Cc3c[nH]c4ccccc34)[nH]2)s1	-26%[87.6 µM]	79µM*	i	71µM*	?	?
O=C(O)CCn1ncc2cc(OC3CCN(C(=O)Oc4ccccc4Cl)CC3)ccc21	1%	8.9µM*	i	-26%	/	1%
CC1(COc2ccccc2)COc2ccc(C(=O)N3CCN(c4ccccn4)CC3)cc2N1 (stereo unspecified)	3%	?	i	?	-12%	4%
Cc1cc(=O)n(CC(=O)Nc2c(C)cccc2C)c(N(C)Cc2ccccc2)n1	3%	?	i	-27%	0%	6%
CC#CCn1cc2c3c(cccc31)[C@H](CC(C)C)N[C@H](C(=O)NCCOC)C2	-29%[87.6 µM]	?	i	?	-11%[70.6 µM]	5%[87.6 µM]
O=C(NCC1CCCCC1)c1ccc2c(c1)N(S(=O)(=O)c1ccccc1)CC2	-21%	40µM*	i	?	-5%	-3%

High-throughput results from PubChem.
